# Inconclusive results are not listed. Activity calls are given as the source filed them. The calls were made as follows, unless noted: active = hit-call score of the fitted dose curve at least 0.9, where 1 is the maximum; inactive = score below 0.9.
# Tests used:
# [1] = ATG_BRE_CIS: Attagene CIS-FACTORIAL HepG2 Assay for human Bone Morphogenetic Protein (BMP) Response Element (BRE) (AID 2282933); conditions: HepG2 BMP response element reporter, Attagene transcription factor profiling; actives raise or lower the signal
# Outline: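 Gain- or loss-of-signal was derived by bidirectional fitting against DMSO controls. The signal came from reporter mRNA, measured by RT-PCR and capillary electrophoresis, in HepG2 cells transiently carrying multiple reporter units and dosed for 24 h.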
# [2] = ATG_E_Box_CIS: Attagene CIS-FACTORIAL HepG2 Assay for human Enhancer Box (E-box) (AID 2282936); conditions: HepG2 E-box cis-reporter transcription, actives raise or lower the signal
# Outline: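 First, HepG2 cells receive multiple cis-regulated reporter constructs by transient transfection. Next, chemicals are applied for 24 h. Finally, reporter mRNA is quantified via RT-PCR and capillary electrophoresis, with DMSO as baseline.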
# [3] = ATG_PBREM_CIS: Attagene CIS-FACTORIAL HepG2 Assay for human Phenobarbital-responsive Enhancer Module (PBREM) (AID 2282955); conditions: HepG2 PBREM cis-reporter, Attagene multiplexed transcription; actives raise or lower the signal
# Outline: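 Fluorescence of labelled reporter cDNA fragments, resolved by capillary electrophoresis, gives mRNA induction in transfected HepG2 cells treated for 24 h; DMSO serves as negative control and baseline.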
# [4] = ATG_PPRE_CIS: Attagene CIS-FACTORIAL HepG2 Assay for human Peroxisome Proliferator-activated Response Element (PPRE) (AID 2282958); conditions: HepG2 PPRE cis-element reporter, Attagene transcription factor profiling; actives raise or lower the signal
# Outline: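 Cells are first transfected transiently with the multiplexed reporter library, then dosed for 24 h. Total RNA is reverse-transcribed, amplified, fluorescently end-labeled and HpaI-cut before capillary electrophoresis; activity is fitted bidirectionally against DMSO controls.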
# [5] = ATG_Sox_CIS: Attagene CIS-FACTORIAL HepG2 Assay for human SRY-box transcription factor (SOX) (AID 2282960); conditions: HepG2 Attagene cis-factorial SOX reporter, mRNA; actives raise or lower the signal
# Outline: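 Transient MRTU transfection of HepG2; 24 h compound incubation; TriZol RNA, oligo(dT) RT, PCR, 6-FAM primer extension, HpaI cut, CE. Bidirectional fit, DMSO = baseline.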
# [6] = ATG_SREBP_CIS: Attagene CIS-FACTORIAL HepG2 Assay for human Sterol Regulatory Element Binding (SREBP) (AID 2282962); conditions: HepG2 Attagene cis-factorial SREBP reporter, mRNA; actives raise or lower the signal
# Outline: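 Transfected HepG2 (cis-regulated reporter library, endogenous TFs) → compound 24 h → total RNA → oligo(dT) RT → reporter-specific PCR → FAM primer extension, HpaI cut → CE fluorescence. Fit bidirectional vs DMSO.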
# [7] = biological target: X-box-binding protein 1 (Homo sapiens) (UniProt P17861); assay: ATG_Xbp1_CIS: Attagene CIS-FACTORIAL HepG2 Assay for human X-box Binding Protein 1 (XBP1) (AID 2282972); conditions: HepG2 XBP1 cis-element reporter, Attagene multiplex; actives raise or lower the signal
# Outline: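 HepG2, transient MRTU transfection (cis-promoter driven), 24 h compound exposure. Total RNA → oligo(dT) RT → PCR → 6-FAM labeling → HpaI cut → CE. Bidirectional fit vs DMSO.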
# [8] = biological target: Hepatocyte nuclear factor 4-alpha (Homo sapiens) (UniProt P41235); assay: ATG_HNF4a_TRANS: Attagene TRANS-FACTORIAL HepG2 Assay for human Hepatocyte Nuclear Factor 4 alpha (HNF4a) (AID 2282982; active = hit-call score of the fitted dose curve at least 0.9, where 1 is the maximum); conditions: HepG2 HNF4a transactivation reporter, mRNA readout
# Outline: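 Gain-of-signal mRNA induction, relative to DMSO vehicle, was read after 24 h compound treatment of HepG2 cells bearing transfected GAL4-UAS reporters. Detection used RT-PCR, 6-FAM primer extension and capillary electrophoresis.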
# [9] = biological target: Nuclear respiratory factor 1 (Homo sapiens) (UniProt Q16656); assay: ATG_NRF1_CIS: Attagene CIS-FACTORIAL HepG2 Assay for human Nuclear Respiratory Factor 1 (NRF1) Orphan Gene (AID 2282987); conditions: HepG2 NRF1 cis-element reporter, Attagene multiplex; actives raise or lower the signal
# Outline: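 Fluorescence intensity of labelled reporter cDNA fragments, resolved by capillary electrophoresis, served as readout for NRF1 cis-element activity. Transiently transfected HepG2 cells were dosed for 24 hours; activity in either direction was fitted against DMSO negative control.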
# [10] = ATG_NFI_CIS: Attagene CIS-FACTORIAL HepG2 Assay for human Nuclear Factor I (NFI) (AID 2282989); conditions: HepG2 cis-regulatory reporter, NFI response element transcription; actives raise or lower the signal
# Outline: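 After transient transfection of HepG2 with cis-promoter reporter constructs and 24 h dosing, RNA is reverse-transcribed, amplified, 6-FAM end-labelled and HpaI-digested before capillary analysis. Bidirectional curve fitting against DMSO.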
# [11] = biological target: Peroxisome proliferator-activated receptor gamma (Homo sapiens) (UniProt P37231); assay: ATG_PPARg_TRANS: Attagene TRANS-FACTORIAL HepG2 Assay for human Peroxisome Proliferator-activated Receptor-gamma (PPARg) (AID 2283007; active = hit-call score of the fitted dose curve at least 0.9, where 1 is the maximum)
# Outline: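 A TRANS-format multiplexed reporter assay measures activity of an exogenous chimeric NR-Gal4 protein in HepG2 cells. After 24 h of chemical exposure, reporter transcripts are amplified, fluorescently labelled and sized by capillary electrophoresis, with gain of signal scored against DMSO.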
# [12] = biological target: Nuclear receptor subfamily 1 group I member 2 (Homo sapiens) (UniProt O75469); assay: ATG_PXR_TRANS: Attagene TRANS-FACTORIAL HepG2 Assay for human Pregnane X Receptor (PXR) (AID 2283008; active = hit-call score of the fitted dose curve at least 0.9, where 1 is the maximum)
# Outline: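 Read-out is fluorescence of labelled reporter cDNA fragments separated by capillary electrophoresis after RT-PCR and HpaI digestion. Source: HepG2 cells carrying PXR-GAL4/UAS reporter constructs, treated 24 h; activity fitted upward relative to DMSO.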
# [13] = biological target: Retinoic acid receptor RXR-alpha (Homo sapiens) (UniProt P19793); assay: ATG_RXRa_TRANS: Attagene TRANS-FACTORIAL HepG2 Assay for human Retinoid X Receptor alpha (RXRa) (AID 2283012; active = hit-call score of the fitted dose curve at least 0.9, where 1 is the maximum)
# Outline: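 Cells (HepG2) carried transiently transfected GAL4-responsive reporter units. Following a 24 h chemical incubation, reporter mRNA induction was read via RT-PCR fragment analysis; DMSO served as negative control and baseline.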
# [14] = biological target: Cellular tumor antigen p53 (Homo sapiens) (UniProt P04637); assay: TOX21_p53_BLA_p3_ratio: Tox21 HCT-116 p53 Agonism Beta-lactamase Assay, Ratio, Phase 3 (AID 2283596; active = hit-call score of the fitted dose curve at least 0.9, where 1 is the maximum)
# Outline: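 HCT116 p53-bla cells (4000/well) given compound in DMSO (217-fold dilution) after 5 h, incubated 16 h at 37C. CCF4-AM substrate 2 h at room temperature; 460/530 nm emission ratio, gain fitted against DMSO.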
# [15] = biological target: Cellular tumor antigen p53 (Homo sapiens) (UniProt P04637); assay: TOX21_p53_BLA_p5_ratio: Tox21 HCT-116 p53 Agonism Beta-lactamase Assay, Ratio, Phase 5 (AID 2283599; active = hit-call score of the fitted dose curve at least 0.9, where 1 is the maximum)
# Outline: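 HCT-116 p53-bla cells (4000/well) plated 5 h, dosed with compound (217-fold DMSO dilution) for 16 h at 37 C; CCF4-AM substrate 2 h at room temperature. Activity is the 460/530 nm emission ratio (405 nm excitation), fitted in gain-of-signal direction versus DMSO.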
# [16] = biological target: Cellular tumor antigen p53 (Homo sapiens) (UniProt P04637); assay: TOX21_p53_BLA_p4_ratio: Tox21 HCT-116 p53 Agonism Beta-lactamase Assay, Ratio, Phase 4 (AID 2283601; active = hit-call score of the fitted dose curve at least 0.9, where 1 is the maximum)
# Outline: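 HCT-116 p53 beta-lactamase reporter cells (4000/well) preincubated 5 h, then compound (217-fold dilution of DMSO stock) for 16 h at 37C. CCF4-AM substrate added 2 h at room temperature; 460/530 nm emission ratio fitted upward versus DMSO.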
# [17] = ATG_GRE_CIS: Attagene CIS-FACTORIAL HepG2 Assay for human Glucocorticoid Response Elements (GRE) (AID 2282947); conditions: HepG2 GRE cis-reporter, Attagene multiplex mRNA; actives raise or lower the signal
# Outline: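 Endogenous transcription factor activity is read through cis-element reporter constructs transiently transfected into HepG2 cells. After 24 h treatment, labelled RT-PCR products are resolved by capillary electrophoresis; DMSO sets baseline for bidirectional curve fitting.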
# [18] = ATG_M_06_TRANS: Attagene TRANS-FACTORIAL HepG2 Assay for M06 Transcription Factor (Internal Marker) (AID 2282983; active = hit-call score of the fitted dose curve at least 0.9, where 1 is the maximum;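 also: reporter transcript level by RT-PCR then capillary electrophoresis fluorescence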); conditions: HepG2 Attagene TRANS M06 internal marker reporter
# Outline: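 Cells: HepG2, transient multi-reporter transfection. Exposure: 24 h. Detection: RT-PCR, 6-FAM labelling, HpaI digestion (2 h, 37 °C), capillary electrophoresis. Baseline: DMSO.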
# [19] = biological target: human Retinoid X Receptor beta (RXRb), RXRB (gene 6257) (UniProt P28702); assay: ATG_RXRb_TRANS: Attagene TRANS-FACTORIAL HepG2 Assay for human Retinoid X Receptor beta (RXRb) (AID 2283013; active = hit-call score of the fitted dose curve at least 0.9, where 1 is the maximum)
# Outline: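 Multiplexed TRANS reporter assay in HepG2; 24 h dosing; reporter mRNA by RT-PCR/CE fluorescence; gain-of-signal relative to DMSO.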
# [20] = ATG_FoxO_CIS: Attagene CIS-FACTORIAL HepG2 Assay for human Forkhead box O (FoxO) (AID 2282943); conditions: HepG2 Attagene cis-reporter, FoxO element, mRNA; actives raise or lower the signal
# Outline: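 Transfected HepG2 reporter cells exposed to test chemical for 24 h; reporter RNA measured by reverse transcription, PCR and fluorescent capillary electrophoresis; curves fitted for increases and decreases against DMSO.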
# Cellular tumor antigen p53 (Homo sapiens), sequence (P04637 whole entry, looked up): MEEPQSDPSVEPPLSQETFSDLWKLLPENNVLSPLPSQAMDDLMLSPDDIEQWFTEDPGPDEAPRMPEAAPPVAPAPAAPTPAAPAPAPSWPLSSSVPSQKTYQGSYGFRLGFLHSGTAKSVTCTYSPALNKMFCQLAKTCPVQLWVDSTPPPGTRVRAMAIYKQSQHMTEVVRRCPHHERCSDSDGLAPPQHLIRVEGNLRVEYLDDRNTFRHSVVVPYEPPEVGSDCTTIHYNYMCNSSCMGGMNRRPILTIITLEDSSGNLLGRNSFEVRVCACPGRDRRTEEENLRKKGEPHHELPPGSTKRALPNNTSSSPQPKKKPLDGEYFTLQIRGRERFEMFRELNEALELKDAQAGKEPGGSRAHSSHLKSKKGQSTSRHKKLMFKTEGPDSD
# Nuclear receptor subfamily 1 group I member 2 (Homo sapiens), sequence (O75469 whole entry, looked up, the tested form may be a part): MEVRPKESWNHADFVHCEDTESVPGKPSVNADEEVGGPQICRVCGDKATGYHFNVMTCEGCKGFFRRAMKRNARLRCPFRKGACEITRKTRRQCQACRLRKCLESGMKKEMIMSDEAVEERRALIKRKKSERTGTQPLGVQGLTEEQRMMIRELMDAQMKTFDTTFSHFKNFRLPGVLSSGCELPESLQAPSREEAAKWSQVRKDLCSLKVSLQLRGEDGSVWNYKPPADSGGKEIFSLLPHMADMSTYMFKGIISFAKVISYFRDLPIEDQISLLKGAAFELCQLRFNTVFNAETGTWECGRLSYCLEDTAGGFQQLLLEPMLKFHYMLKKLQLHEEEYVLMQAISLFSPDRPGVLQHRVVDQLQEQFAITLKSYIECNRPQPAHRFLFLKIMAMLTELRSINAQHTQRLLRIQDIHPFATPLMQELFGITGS
# Peroxisome proliferator-activated receptor gamma (Homo sapiens), sequence (P37231 whole entry, looked up, the tested form may be a part): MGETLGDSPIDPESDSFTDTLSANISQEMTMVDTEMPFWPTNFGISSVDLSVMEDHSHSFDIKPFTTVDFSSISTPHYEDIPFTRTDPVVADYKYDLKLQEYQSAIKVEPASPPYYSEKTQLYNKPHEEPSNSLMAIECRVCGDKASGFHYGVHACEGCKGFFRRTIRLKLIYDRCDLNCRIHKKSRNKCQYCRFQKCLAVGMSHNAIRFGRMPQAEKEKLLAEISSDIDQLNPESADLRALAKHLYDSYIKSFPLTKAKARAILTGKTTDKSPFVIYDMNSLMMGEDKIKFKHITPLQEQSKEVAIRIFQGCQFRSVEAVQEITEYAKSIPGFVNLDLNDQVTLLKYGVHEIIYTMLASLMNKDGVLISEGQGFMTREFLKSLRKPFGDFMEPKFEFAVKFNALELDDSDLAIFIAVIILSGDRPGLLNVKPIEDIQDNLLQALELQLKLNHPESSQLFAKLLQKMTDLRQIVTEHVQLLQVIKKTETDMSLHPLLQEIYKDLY
# X-box-binding protein 1 (Homo sapiens), sequence (P17861 whole entry, looked up): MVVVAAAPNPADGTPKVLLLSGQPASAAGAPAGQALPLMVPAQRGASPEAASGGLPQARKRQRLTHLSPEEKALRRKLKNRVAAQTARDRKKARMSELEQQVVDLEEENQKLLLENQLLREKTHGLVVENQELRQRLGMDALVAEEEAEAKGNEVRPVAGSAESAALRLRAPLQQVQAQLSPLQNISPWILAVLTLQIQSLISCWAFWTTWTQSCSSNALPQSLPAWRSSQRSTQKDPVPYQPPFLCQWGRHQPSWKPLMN
# Hepatocyte nuclear factor 4-alpha (Homo sapiens), sequence (P41235 whole entry, looked up, the tested form may be a part): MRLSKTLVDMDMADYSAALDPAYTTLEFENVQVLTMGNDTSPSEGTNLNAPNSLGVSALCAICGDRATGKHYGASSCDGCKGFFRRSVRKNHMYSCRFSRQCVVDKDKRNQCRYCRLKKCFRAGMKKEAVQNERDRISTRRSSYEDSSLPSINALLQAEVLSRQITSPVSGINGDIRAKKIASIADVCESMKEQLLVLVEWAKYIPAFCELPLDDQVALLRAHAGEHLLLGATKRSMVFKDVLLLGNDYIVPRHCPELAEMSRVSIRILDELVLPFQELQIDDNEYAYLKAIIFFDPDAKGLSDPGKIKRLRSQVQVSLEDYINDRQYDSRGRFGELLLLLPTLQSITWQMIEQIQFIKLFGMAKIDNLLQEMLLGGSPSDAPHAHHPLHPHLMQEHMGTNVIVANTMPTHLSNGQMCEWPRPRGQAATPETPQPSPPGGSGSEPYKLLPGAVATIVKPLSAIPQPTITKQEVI
# Retinoic acid receptor RXR-alpha (Homo sapiens), sequence (P19793 whole entry, looked up, the tested form may be a part): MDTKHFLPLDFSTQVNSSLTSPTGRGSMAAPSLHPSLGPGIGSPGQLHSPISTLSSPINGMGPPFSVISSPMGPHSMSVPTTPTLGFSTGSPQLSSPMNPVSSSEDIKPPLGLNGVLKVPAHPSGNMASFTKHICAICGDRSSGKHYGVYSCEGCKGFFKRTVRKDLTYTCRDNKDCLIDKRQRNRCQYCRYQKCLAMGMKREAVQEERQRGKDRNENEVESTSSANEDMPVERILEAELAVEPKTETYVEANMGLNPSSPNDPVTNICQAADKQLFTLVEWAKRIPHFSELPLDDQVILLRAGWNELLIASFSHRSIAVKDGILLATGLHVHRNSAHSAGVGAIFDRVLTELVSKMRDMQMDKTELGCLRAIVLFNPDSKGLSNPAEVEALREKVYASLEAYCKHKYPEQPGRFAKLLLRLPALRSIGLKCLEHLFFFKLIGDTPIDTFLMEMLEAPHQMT
# human Retinoid X Receptor beta (RXRb), RXRB (gene 6257), sequence (P28702 whole entry, looked up): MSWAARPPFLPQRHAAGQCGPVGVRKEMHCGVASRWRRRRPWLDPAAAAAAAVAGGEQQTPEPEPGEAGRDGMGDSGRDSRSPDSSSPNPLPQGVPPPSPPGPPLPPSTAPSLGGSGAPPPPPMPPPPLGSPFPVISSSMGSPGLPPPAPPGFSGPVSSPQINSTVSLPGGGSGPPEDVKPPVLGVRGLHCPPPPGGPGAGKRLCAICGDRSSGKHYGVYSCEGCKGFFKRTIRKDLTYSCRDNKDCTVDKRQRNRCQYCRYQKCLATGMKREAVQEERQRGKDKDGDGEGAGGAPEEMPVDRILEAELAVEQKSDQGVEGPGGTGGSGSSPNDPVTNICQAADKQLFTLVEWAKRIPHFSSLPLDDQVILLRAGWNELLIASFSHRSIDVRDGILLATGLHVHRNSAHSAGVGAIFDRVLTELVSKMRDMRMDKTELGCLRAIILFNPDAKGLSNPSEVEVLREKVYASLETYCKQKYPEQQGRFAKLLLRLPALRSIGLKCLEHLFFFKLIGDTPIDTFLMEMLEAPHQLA
# Nuclear respiratory factor 1 (Homo sapiens), sequence (Q16656 whole entry, looked up, the tested form may be a part): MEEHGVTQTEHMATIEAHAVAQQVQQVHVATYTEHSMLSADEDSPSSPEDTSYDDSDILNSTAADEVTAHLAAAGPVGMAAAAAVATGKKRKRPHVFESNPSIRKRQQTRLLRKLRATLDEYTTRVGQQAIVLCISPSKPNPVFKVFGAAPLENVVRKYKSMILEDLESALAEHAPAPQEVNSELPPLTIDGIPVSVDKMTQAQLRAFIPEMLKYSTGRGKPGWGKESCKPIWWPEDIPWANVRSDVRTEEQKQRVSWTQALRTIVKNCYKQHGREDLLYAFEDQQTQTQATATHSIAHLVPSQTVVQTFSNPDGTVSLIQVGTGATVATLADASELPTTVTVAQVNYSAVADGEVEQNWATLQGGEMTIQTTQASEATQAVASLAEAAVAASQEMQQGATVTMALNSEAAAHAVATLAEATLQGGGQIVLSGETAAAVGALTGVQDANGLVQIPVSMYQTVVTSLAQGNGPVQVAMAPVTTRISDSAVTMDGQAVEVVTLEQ
smiles,measurement,setting,value
O=S(=O)(c1ccccc1)c1ccccc1,outcome,[1],inactive
same,outcome,[2],inactive
same,outcome,[3],inactive
same,outcome,[4],inactive
same,outcome,[5],inactive
same,outcome,[6],inactive
same,outcome,[7],inactive
same,outcome,[8],inactive
same,outcome,[9],inactive
same,outcome,[10],inactive
same,outcome,[11],inactive
same,AC50,[12],10.3 µM (active)
same,outcome,[13],inactive
same,outcome,[14],inactive
same,outcome,[15],inactive
same,outcome,[16],inactive
C=CC(=O)OCCCCOC(=O)C=C,AC50,[2],70.1 µM (active)
same,AC50,[17],70.5 µM (active)
same,outcome,[3],inactive
same,outcome,[4],inactive
same,outcome,[5],inactive
same,outcome,[8],inactive
same,outcome,[18],inactive
same,outcome,[9],inactive
same,AC50,[11],2.14 µM (active)
same,outcome,[12],inactive
same,outcome,[13],inactive
same,outcome,[19],inactive
same,outcome,[14],inactive
same,outcome,[15],inactive
same,outcome,[16],inactive
CC(C)CCCCCCCOP(=O)(Oc1ccccc1)Oc1ccccc1,outcome,[1],inactive
same,outcome,[20],inactive
same,outcome,[17],inactive
same,outcome,[3],inactive
same,outcome,[4],inactive
same,outcome,[5],inactive
same,outcome,[7],inactive
same,outcome,[18],inactive
same,outcome,[9],inactive
same,outcome,[10],inactive
same,AC50,[11],7.95 µM (active)
same,AC50,[12],0.711 µM (active)
same,outcome,[19],inactive
same,outcome,[14],inactive
same,outcome,[15],inactive
same,outcome,[16],inactive
CCC(Br)(CC)C(=O)NC(N)=O,outcome,[2],inactive
same,outcome,[20],inactive
same,outcome,[3],inactive
same,outcome,[4],inactive
same,outcome,[5],inactive
same,outcome,[7],inactive
same,outcome,[18],inactive
same,outcome,[9],inactive
same,outcome,[12],inactive
same,outcome,[13],inactive
same,outcome,[19],inactive
same,outcome,[15],inactive
Cl/C=C\CCl,outcome,[1],inactive
same,outcome,[2],inactive
same,outcome,[20],inactive
same,outcome,[17],inactive
same,outcome,[3],inactive
same,outcome,[4],inactive
same,outcome,[5],inactive
same,outcome,[6],inactive
same,outcome,[7],inactive
same,outcome,[8],inactive
same,outcome,[18],inactive
same,outcome,[9],inactive
same,outcome,[10],inactive
same,outcome,[11],inactive
same,outcome,[12],inactive
same,outcome,[19],inactive
O=C(O)C(Br)Br,outcome,[1],inactive
same,outcome,[2],inactive
same,outcome,[17],inactive
same,outcome,[3],inactive
same,outcome,[7],inactive
same,outcome,[8],inactive
same,outcome,[9],inactive
same,outcome,[13],inactive
same,outcome,[14],inactive
same,outcome,[15],inactive
same,outcome,[16],inactive
C=C(Cl)CCl,outcome,[1],inactive
same,outcome,[2],inactive
same,outcome,[20],inactive
same,outcome,[17],inactive
same,outcome,[4],inactive
same,outcome,[5],inactive
same,outcome,[6],inactive
same,outcome,[8],inactive
same,outcome,[18],inactive
same,outcome,[9],inactive
same,outcome,[10],inactive
same,outcome,[11],inactive
same,outcome,[12],inactive
same,outcome,[13],inactive
same,outcome,[19],inactive
same,outcome,[14],inactive
CC(=O)C=Cc1ccccc1,outcome,[2],inactive
same,outcome,[17],inactive
same,outcome,[3],inactive
same,outcome,[4],inactive
same,AC50,[5],164 µM (active)
same,outcome,[6],inactive
same,outcome,[7],inactive
same,outcome,[8],inactive
same,outcome,[9],inactive
same,outcome,[10],inactive
same,AC50,[11],27 µM (active)
same,AC50,[12],35.9 µM (active)
same,outcome,[13],inactive
same,outcome,[19],inactive
CN(C)C(=O)C(c1ccccc1)c1ccccc1,outcome,[2],inactive
same,outcome,[3],inactive
same,outcome,[4],inactive
same,outcome,[5],inactive
same,outcome,[6],inactive
same,outcome,[7],inactive
same,outcome,[8],inactive
same,outcome,[9],inactive
same,outcome,[11],inactive
same,AC50,[12],4.18 µM (active)
same,outcome,[13],inactive
same,outcome,[19],inactive
same,outcome,[14],inactive
same,outcome,[15],inactive

# From PubChem BioAssay (EPA / NIEHS)
